# Screening data from PubChem BioAssay.
# The list is not random: actives were taken first. Their share in the collection is about 11%.
# NS1 inh: qHTS Assay for Inhibitors of Influenza NS1 Protein Function; hit rate 0.4% among 270,000; Potency, µM (highest dose often 46.1 µM), for the others: at the top dose activity, positive = more growth; AID 2326, 2010; calls by dose curve; note: actives are rising curves; nearly all actives have a fitted effect of over 50% in size
#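 In this qHTS, NS1 from influenza A is expressed in budding yeast, where it slows growth. Cells are switched from glucose to 2% galactose medium (pH 6.0, -URA), treated with compound, and growth recovery is read at OD600.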
# VACV Venus inh: qHTS for Stage-Specific Inhibitors of Vaccinia Orthopoxvirus: Venus Reporter Primary qHTS. hit rate 0.46% among 330,000. Potency, µM (highest dose often 36.5 µM), for the others: at the top dose activity change, negative = inhibition, actives largely listed as inhibitors. AID 720580, 2013. Vaccinia virus Venus reporter expression, fluorescence; calls by dose curve; tested in A549 cells; note: % is set by controls: 0 for no effect and ±100 for the full control effect; nearly all actives have a fitted effect of over 30% in size
# HCV inh: qHTS Assay for Inhibitors of Hepatitis C Virus (HCV) | AID 651820, 2012 | Potency, µM (titrated, usually from 41.8 µM), inactives show at the highest dose activity change, negative = inhibition, actives largely listed as inhibitors | Huh7.5.1 HCVcc-Cre infection, luciferase reporter, 44 h | hit rate 3.4% among 340,000; note: % is set by controls: 0 for no effect and ±100 for the full control effect
#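 Whole-lifecycle infectious HCVcc-Cre system; cells 1,000/well, compound then virus (~0.5 moi) added 4 h after plating, 44 h culture. Luciferase read 15 sec following 15 min substrate incubation, room temp.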
# Pf growth 48h: Primary qHTS for delayed death inhibitors of the malarial parasite plastid, 48 hour incubation; P. falciparum luciferase growth in erythrocytes, 48 h; Potency, µM (highest dose often 28.7 µM), without a hit: top-dose activity change, negative = inhibition, most hits filed as inhibitors; hit rate 5.9% among 310,000; note: % is set by controls: 0 for no effect and ±100 for the full control effect
#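 Luciferase-expressing parasites in RBCs, 2% Hct / 0.1% parasitemia final; RPMI 1640 + 0.5% Albumax; 37 C, 5% CO2, one generation; luminescence read-out, lower signal = inhibition.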
# Pf growth 96h: Primary qHTS for delayed death inhibitors of the malarial parasite plastid, 96 hour incubation; P. falciparum luciferase reporter growth, 96 h; Potency, µM (doses to about 28.7 µM), without a hit: top-dose activity change, negative = inhibition, hits mostly inhibitors; hit rate 6.9% among 320,000; AID 504834, 2011; note: % is set by controls: 0 for no effect and ±100 for the full control effect
#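 Luminescence readout: decreased luciferase signal marks inhibited growth of reporter-expressing P. falciparum in infected red cells (2% hematocrit, 0.05% parasitemia final), exposed to compound two generations (96 h, 37 C, 5% CO2).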
# Vaccinia mCherry: qHTS for Stage-Specific Inhibitors of Vaccinia Orthopoxvirus: mCherry Reporter Primary qHTS; Vaccinia virus mCherry reporter infection, fluorescence; Potency, µM (doses to about 36.5 µM), without a hit: at the highest dose activity change, negative = inhibition, most hits filed as inhibitors; hit rate 0.63% among 310,000; calls by dose curve; tested in A549 cells; note: % is set by controls: 0 for no effect and ±100 for the full control effect; nearly all actives have a fitted effect of over 35% in size
# * = called active by the depositor; i = inactive; ? = inconclusive; . = not tested or not shown; [ ] = another dose, or the depositor's remark. Unless noted, calls come from the whole dose curve; as a rule, active = well fitted inhibition curve with a large enough effect; inconclusive = small, poorly fitted or top-dose-only effect, or another doubt; inactive = no such curve, though single readings can be large or run the other way. Potency is the fitted concentration of half-maximal effect.
SMILES,NS1 inh,VACV Venus inh,HCV inh,Pf growth 48h,Pf growth 96h,Vaccinia mCherry
CC(C)(C)c1ccccc1O,.,-13%,9%,32%,46%,i
COc1ccc(S(=O)(=O)N2CCOCC2)cc1NC(=O)CN1CCCC1,.,-10%,-9%,33%,43%,2%
CN1CCC(N(C)C(=O)/C=C/c2cn(-c3ccccc3)nc2-c2cccs2)CC1,.,-24%,7.9µM*,5.9µM*,?,?
CN1CCN(Cc2ccc3ccccc3c2)CC1,0%,.,0%,?,12µM*,.
Cc1cnccc1CN(C)Cc1cn(C)nc1-c1cccc(Cl)c1,1%,-15%,-12%,?,20%,-10%
Clc1ccc(-c2csc(N/N=C/c3cccnc3)n2)c(Cl)c1,4%,-13%,?,10µM*,4.7µM*,-15%
c1ccc(-c2oc3ncnc(NCCCN4CCOCC4)c3c2-c2ccccc2)cc1,-87%,.,5.6µM*,?,?,.
CCCCOc1ccc(CN=C(N)N)cc1Cl,4%,.,10µM*,?,?,.
COc1cc(NC(=O)c2ccc(-c3cccc(F)c3)o2)ccc1NC(=O)c1ccccc1Cl,.,-26%,7.1µM*,.,.,-29%
CC1=NNC(=O)/C1=C\c1cn(-c2ccccc2)nc1-c1ccc(F)cc1,-2%,10µM*,4.5µM*,5.2µM*,54%,10µM*
CCOc1ccccc1NC(=O)CN1CCC(NC(=O)c2ccccc2C)CC1,-2%,-8%,?,?,?,16%
O=C(c1ccc([N+](=O)[O-])o1)N1CCN(c2nc3c(F)cc(F)cc3s2)CC1,.,-15%,0.56µM*,1µM*,0.33µM*,i
O=C(CN1C(=O)NC2(CCc3ccccc3C2)C1=O)Nc1ccc(Cl)cc1F (configuration not stated),2%,-28%,-3%,17%,17%,-26%
Cc1oc2c(cc(NS(=O)(=O)c3cccs3)c3ccccc32)c1C(=O)OC(C)C,28%,-12%,-24%,?,9.3µM*,-23%
Cc1ccccc1C1C(C#N)=C2N=C(N)c3c(sc4c3CCCCC4)N2C2=C1C(=O)CCC2 (configuration not stated),2%,.,?,1.9µM*,2.6µM*,.
Nc1c2c(nc3ccn(-c4ccccc4)c(=O)c13)CCCCC2,-3%,-12%,-13%,?,17µM*,-11%[1.46 µM]
COc1cccc(/C=C/C(=O)NCc2ccc(S(N)(=O)=O)cc2)c1,-4%,-5%,10µM*,40%,53%,-9%
COCCCNc1nc2cc(OC)c(OC)cc2c2nc(-c3ccccc3)nn12,0%,-13%,5%,0.29µM*,-2%,-24%
CCCCOc1ccc(CN2CCCCC2)cc1,4%,-4%,17%,18%,-18%,-11%
O=C(CN1CCCC1)Nc1ccccc1Cl,-4%,.,9%,.,6%,.
Cc1cc(NC(=O)CNC(=O)C2CCCCC2)no1,1%,-8%,-5%,3%,-28%,-13%
Cc1cccc2cc(C#N)c(NCCNS(=O)(=O)c3ccc4c(c3)OCCO4)nc12,-34%,.,?,-15%,5.2µM*,.
N#C/C(=C\c1cccc([N+](=O)[O-])c1)C(=O)NCc1cccnc1,7%,-4%,-1%,7%,6.6µM*,-12%
Cc1cc(C(=O)NCC(=O)OCC(=O)N2CCCCCC2)ccc1[N+](=O)[O-],-10%,-9%,0%,7%,?,-7%
COc1ccc(N2CCOCC2)c(NC(=O)c2cccs2)c1,-16%,-14%,?,32%,7%,i
SMILES,NS1 inh,VACV Venus inh,HCV inh,Pf growth 48h,Pf growth 96h,Vaccinia mCherry
Cc1ccnc(NC(=O)c2cccc(S(=O)(=O)N3CCOCC3)c2)c1,.,-7%,-8%,105%,199%,i
COc1ccc(-c2oc3ncn(CCN4CCOCC4)c(=N)c3c2-c2ccc(OC)cc2)cc1,-10%,.,13µM*,7.4µM*,22%,.
Cc1cccc(-c2nc(C)c(CCNC(=O)C(=O)Nc3c(C)cc(C)cc3C)s2)c1,.,1%,.,.,.,0%
CNc1ncc(C(=O)c2ccc(Cl)cc2)s1,-23%,.,-8%,171%,183%,.
C=CCSC1=N/C(=C\c2sccc2C)C(=O)S1,-6%,.,-16%,17%,64%,.
COc1ccc(CC(=O)Nc2cccc(-c3nnc(-c4cccc(C)c4)o3)c2)cc1OC,-95%,?,6.3µM*,?,.,-7%[1.46 µM]
O=C1NC(=O)/C(=C/c2ccc(N3CCOCC3)o2)N1,2%,-12%,10%,1.5µM*,?,i
Cc1cc(C)c2c(c1)NC(C(=O)O)C1CC=CC21 (configuration not stated),?,9%,2%,15%,-24%,13%
CN1CCN2c3ccccc3Cc3ccccc3C2C1 (configuration not stated),-1%,-17%,4%[8.37 µM],?,?,-19%
CC1CCN(C(=O)c2cc(Cl)nc3ccccc23)CC1,-4%,-1%,3%,-4%,22%,i
CN(CC(=O)Nc1ccccc1Br)C(=O)CNC(=O)c1ccc(Oc2ccccc2)cc1,5%,.,?,?,-11%,.
O=C(CCc1ccccc1O)N/N=C/c1ccc(Sc2cccc3cccnc23)o1,3%,.,?,.,3.7µM*,.
COc1ccc(CN(C)C(=O)c2cccc(S(=O)(=O)N3CCN(c4ccccc4)CC3)c2)c(OC)c1OC,.,-28%,8.9µM*,?,?,?
CCCCn1c(NC(=S)Nc2ccccc2)nc2ccccc21,-2%,?,?,5.2µM*,?,-29%
CCOc1ccc(NC(=O)C(C)Oc2ccccc2C(=O)Nc2ccc(C)c(Cl)c2)cc1 (configuration not stated),5%,.,11µM*,?,?,.
Cc1cccc(C)c1NC(=O)c1ccc([N+](=O)[O-])s1,-43%,?,10µM*,?,0%,?
O=C(/C=C/c1cccc([N+](=O)[O-])c1)c1ccco1,-105%,.,18%,33%,?,.
COc1cccc(C(=O)CSc2nc3cccnc3n2C)c1,2%,.,?,0%,-24%,.
CN1CCN(CC(=O)Nc2ccccc2C(F)(F)F)CC1,-10%,.,8%,5%,?,.
